Structures can show the parent of a compound that is named as a salt. ± gives the standard deviation of the averaged measurements.
Assays:
[1] = system: IL-6-GFP PC-9GR; test: cell viability (CCK-8 OD) relative to DMSO control (fraction of control); higher = more viable cells; conditions: compound concentration: 10 uM; treatment time: 48 h
Procedure, shortened: (§1)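 PC-9 and PC-9GR lung cancer cells overexpressing IL-6-GFP from a lentiviral construct were plated at 3000 cells/well in 96-well plates. Each compound from a purchased 510-compound library was added at a final 10 μM for 48 h, with a parallel plate set used for GFP imaging. Viability was measured by CCK-8 absorbance and expressed as each well's optical density divided by the vehicle (DMSO) control well, from two independent replicates.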

[2] = system: IL-6-GFP PC-9; test: as above; conditions: compound concentration: 10 uM; treatment time: 48 h
Procedure, shortened: as §1

Structure (SMILES)	cell viability [1]	cell viability [2]
CC(C)c1nc(N(C)S(C)(=O)=O)nc(-c2ccc(F)cc2)c1/C=C/C(O)CC(O)CC(=O)O (stereo not drawn) [Rosuvastatin]	1.56 ± 0.24	1.12 ± 0.1
O=c1c(-c2ccc(O)cc2)coc2cc(O)cc(O)c12 [Genistein]	0.975 ± 0.05	0.58 ± 0.32
COc1cc2nccc(Oc3ccc(NC(=O)NC4CC4)c(Cl)c3)c2cc1C(N)=O.CS(=O)(=O)O [lenvatinib Mesylate]	1.15 ± 0.17	0.265 ± 0.16
CN1C2=CC(=O)/C(=N\NC(N)=O)C=C2CC1S(=O)(=O)[O-].[Na+] (stereo not drawn) [Carbazochrome sodium sulfonate (AC-17)]	1.16 ± 0.028	1.04 ± 0.16
Cc1c(-c2ccc(-c3ccccc3F)cc2)nc2ccc(F)cc2c1C(=O)O [Brequinar]	0.402 ± 0.11	0.42356 ± 0.00032
COC1CC2CCC(C)C(O)(O2)C(=O)C(=O)N2CCCCC2C(=O)OC(C(C)CC2CCC(OP(C)(C)=O)C(OC)C2)CC(=O)C(C)/C=C(\C)C(O)C(OC)C(=O)C(C)CC(C)/C=C/C=C/C=C/1C (stereo not drawn) [Ridaforolimus (Deforolimus, MK-8669)]	1.15 ± 0.22	0.571 ± 0.42
COC(=O)NC(C(=O)N1CCCC1c1ncc(-c2ccc3c(c2)OC(c2ccccc2)n2c-3cc3cc(-c4cnc(C5CCCN5C(=O)C(NC(=O)OC)C(C)C)[nH]4)ccc32)[nH]1)C(C)C (stereo not drawn) [Elbasvir]	0.497 ± 0.03	0.809 ± 0.035
CC(CCC(=O)[O-])C1CCC2C3C(O)CC4CC(O)CCC4(C)C3CC(O)C12C.[Na+] (stereo not drawn) [Sodium cholate]	0.344 ± 0.23	0.997 ± 0.067
COC(=O)/C=C/C(=O)OC [Dimethyl Fumarate]	1.13 ± 0.16	1.33 ± 0.26
O=C(O)CCCCC1CCSS1 (stereo not drawn) [(+)-α-Lipoic acid]	1.26 ± 0.2	1.21 ± 0.024
O=NN(CCCl)C(=O)NC1CCCCC1 [Lomustine]	1.05 ± 0.07	0.9506 ± 0.0079
COc1c2ccoc2cc2oc(=O)ccc12 [Bergapten]	0.902 ± 0.041	0.8378 ± 0.0073
Nc1nc(Cl)nc2c1ncn2C1CC(O)C(CO)O1 (stereo not drawn) [Cladribine]	0.941 ± 0.059	0.762 ± 0.076
COC(=O)CC(O)(CCCC(C)(C)O)C(=O)OC1C(OC)=CC23CCCN2CCc2cc4c(cc2C13)OCO4 (stereo not drawn) [Homoharringtonine]	0.275 ± 0.17	0.358 ± 0.042
Cc1cc(S(=O)(=O)[O-])c2c(C)ccc(C(C)C)cc1-2.[Na+] [Sodium gualenate]	1.45 ± 0.46	0.583 ± 0.022
NC(=O)NO [Hydroxyurea]	1.32 ± 0.077	0.839 ± 0.1
CCCCC(CC)CN1CN(CC(CC)CCCC)CC(C)(N)C1 (stereo not drawn) [Hexetidine]	1.58 ± 0.49	1.15 ± 0.07
O=C(O)c1ccccc1OP(=O)(O)O [Fosfosal]	0.943 ± 0.088	1.01 ± 0.21
Cc1ccc(C(=O)Nc2ccc(CN3CCN(C)CC3)c(C(F)(F)F)c2)cc1C#Cc1cnc2cccnn12	0.464 ± 0.3	0.378 ± 0.19
COc1cc2ncnc(Nc3ccc(F)c(Cl)c3)c2cc1NC(=O)/C=C/CN1CCCCC1	0.477 ± 0.02	0.443 ± 0.033
CCC(C)n1ncn(-c2ccc(N3CCN(c4ccc(OCC5COC(Cn6cncn6)(c6ccc(Cl)cc6Cl)O5)cc4)CC3)cc2)c1=O (stereo not drawn) [Itraconazole]	0.797 ± 0.19	0.269 ± 0.17
Nc1ccn(C2OC(CO)C(O)C2(F)F)c(=O)n1 (stereo not drawn) [Gemcitabine]	0.5847 ± 0.0053	0.5589 ± 0.0046
O=C(O)c1cc(O)c(O)c(O)c1 [Gallic acid]	0.792 ± 0.22	0.369 ± 0.14
Cc1c(O)c(C)c2c(c1O)C(=O)CC(c1ccc(O)cc1)O2 (stereo not drawn) [Farrerol]	1.19 ± 0.11	1.05 ± 0.037
NC(=S)N/N=C/c1ncccc1N [Triapine]	0.255 ± 0.16	0.287 ± 0.024
CC(=O)OC1(C(C)=O)CCC2C3CC(C)C4=CC(=O)C=CC4(C)C3(F)C(O)CC21C (stereo not drawn) [Fluorometholone Acetate]	0.701 ± 0.05	0.947 ± 0.087
CCOC(=O)c1ccc(C#Cc2ccc3c(c2)C(C)(C)CCS3)nc1 [Tazarotene]	1.32 ± 0.14	1.15 ± 0.041
COc1cc2c(cc1OC)C1CC(OC(=O)C(N)C(C)C)C(CC(C)C)CN1CC2.Cc1ccc(S(=O)(=O)O)cc1.Cc1ccc(S(=O)(=O)O)cc1 (stereo not drawn) [Valbenazine tosylate]	0.833 ± 0.14	1.01 ± 0.084
O=C(OCC1OC(OC(=O)c2cc(O)c(O)c(OC(=O)c3cc(O)c(O)c(O)c3)c2)C(OC(=O)c2cc(O)c(O)c(OC(=O)c3cc(O)c(O)c(O)c3)c2)C(OC(=O)c2cc(O)c(O)c(OC(=O)c3cc(O)c(O)c(O)c3)c2)C1OC(=O)c1cc(O)c(O)c(OC(=O)c2cc(O)c(O)c(O)c2)c1)c1cc(O)c(O)c(OC(=O)c2cc(O)c(O)c(O)c2)c1 (stereo not drawn) [Tannic acid]	1.05 ± 0.11	1.2 ± 0.23

Reference: the supplement of paper PMC8866396
